Active and inactive are the calls of the source. How the calls were made is not given here.
Target: Pantothenate synthetase (Mycobacterium tuberculosis (strain ATCC 25618 / H37Rv)) (UniProt P9WIL5)
Assay: Recombinant Mtb pantothenate synthetase (PanC) inhibitors, coupled enzyme, confirmatory (AID 375);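 further: 0% = full reaction with vehicle and 100% = no enzyme background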
Conditions: coupled enzyme assay; at 10 µM, active compounds read high

Pantothenate synthetase (Mycobacterium tuberculosis (strain ATCC 25618 / H37Rv)), sequence (P9WIL5 whole entry, looked up): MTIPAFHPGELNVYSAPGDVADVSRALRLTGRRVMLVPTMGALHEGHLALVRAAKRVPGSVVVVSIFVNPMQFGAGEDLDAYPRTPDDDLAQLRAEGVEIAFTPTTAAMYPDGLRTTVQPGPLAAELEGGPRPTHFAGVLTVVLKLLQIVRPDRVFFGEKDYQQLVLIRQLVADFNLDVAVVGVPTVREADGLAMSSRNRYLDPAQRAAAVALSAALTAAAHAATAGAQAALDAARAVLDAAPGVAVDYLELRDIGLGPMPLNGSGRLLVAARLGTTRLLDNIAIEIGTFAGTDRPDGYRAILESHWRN

SMILES	inhibition
CC12CN3CC(C)(CN(C1)C3c1cc(Br)ccc1O)C2=O (stereo not given)	0% (inactive)
Cc1ccc(C)c(N2CCN(C(=O)C3CCN(S(=O)(=O)c4c(C)noc4C)CC3)CC2)c1	4% (inactive)
COCCn1c(-c2ccco2)nc2nc3ccccc3nc21	5% (inactive)
CCOC(=O)N1CCN(C(=O)CCc2ccc(S(=O)(=O)NCCc3ccccc3)cc2)CC1	3% (inactive)
Cc1ccc(-n2c3c(cc(C(=O)NC4CCSC4=O)c2=O)C(=O)CC(C)(C)C3)cc1 (stereo not given)	0% (inactive)
COC(=O)c1[nH]c2ccc(C)cc2c1NC(=O)CN1CCCc2ccccc21	3% (inactive)
COc1ccc(C(=O)OCC(=O)NCc2ccco2)cc1OC	0% (inactive)
CCCN(CCC)CCCNS(=O)(=O)c1ccc2c(c1)oc(=O)n2C	0% (inactive)
O=C(Nc1nc(-c2cccs2)cs1)c1cccc(S(=O)(=O)N2CCCCC2)c1	0% (inactive)
COc1ccc(Nc2nc(Nc3ccc(OC)cc3)nc(-n3[nH]c(=O)c(C)c3C)n2)cc1	0% (inactive)
O=C(NC1CCCc2ccccc21)c1ccc(CNc2c(N3CCOCC3)c(=O)c2=O)cc1 (stereo not given)	0% (inactive)
Cc1cc(C)cc(OCCCC(=O)O)c1	4% (inactive)
COC(=O)CSc1nc2ncc(Cl)cc2[nH]1	1% (inactive)
Cn1cnnc1SCC(=O)Nc1ccccc1Sc1ccccc1	7% (inactive)
O=C(Nc1sccc1C(=O)NCc1ccco1)c1cccnc1	5% (inactive)
c1ccc(CNC2=NCCC2)nc1	0% (inactive)
CCOC(=O)C1CCN(C(=O)c2ccc(OC)cc2OC)CC1	2% (inactive)
Cc1csc(NC(=O)c2ccco2)n1	0% (inactive)
COc1ccc(-n2c(SCCC(=O)O)nnc2-c2ccncc2)cc1	5% (inactive)
Cc1ccc(-c2[nH]nc3c2C(c2ccc(OC(=O)N4CCOCC4)cc2)C(C#N)=C(N)O3)cc1 (stereo not given)	2% (inactive)

SMILES	inhibition
O=C(CSc1nc2ccccc2c(=O)n1CCC(=O)N1CCCCC1)NCc1ccccc1	0% (inactive)
O=C(CN1C(=O)CCSc2ccccc21)Nc1ccc2c(c1)OCO2	2% (inactive)
COc1ccccc1C(=O)OCn1nnc2ccccc2c1=O	0% (inactive)
N#Cc1cnc(SCC(=O)Nc2ccccc2C(F)(F)F)nc1N	4% (inactive)
Cc1onc(-c2ccccc2Cl)c1C(=O)NCc1cccnc1	0% (inactive)
Oc1ccc(Nc2nc(-c3ccc(O)cc3)cs2)cc1	2% (inactive)
Cc1sc2ncnc(OCC(=O)N3CCN(S(=O)(=O)c4ccccc4)CC3)c2c1C	0% (inactive)
Cc1ccc(S(=O)(=O)N2CCOCC2)cc1C(=O)OCC(=O)N1CCc2ccccc2C1	0% (inactive)
COCCOC(=O)C1=C(C)Nc2ncnn2C1c1ccc(F)cc1 (stereo not given)	0% (inactive)
CCCCOC(=O)C1=C(C)Nc2ncnn2C1c1cccc(OC)c1OC (stereo not given)	8% (inactive)
CC(=O)NC(C)C(=O)OCc1ccc(Cl)cc1Cl (stereo not given)	0% (inactive)
O=C(NCCCn1ccnc1)c1cnn2c1NC(c1ccccc1)CC2C(F)(F)F (stereo not given)	2% (inactive)
O=C(O)c1cccc(S(=O)(=O)N2CCOCC2)c1	2% (inactive)
CC(CC(=O)NCc1ccccc1)C1CCCO1 (stereo not given)	0% (inactive)
COc1cc2[nH]c(=O)c(C(=O)NCCCN3CCCCC3)c(O)c2cc1OC	3% (inactive)
CN1CCN(C2=Nc3cc(Cl)ccc3Nc3ccccc32)CC1	8% (inactive)
CCn1c(C)cc(=S)c2ccccc21	9% (inactive)
O=C(C1CCC1)N1CCc2cc(S(=O)(=O)N3CCc4ccccc4C3)ccc21	7% (inactive)
O=C(c1cc2cc(Cl)cc(Cl)c2oc1=O)N1CCOCC1	0% (inactive)
O=C(Cc1ccc(Br)cc1)N1CCCCCC1	1% (inactive)
